Experimental data reported in PubChem BioAssay (NCATS).
Inconclusive results are not listed. Activity calls are given as the source filed them. Calls come from the whole dose curve; as a rule, active = well fitted inhibition curve with a large enough effect; inconclusive = small, poorly fitted or top-dose-only effect; inactive = flat fitted curve, though single readings scatter.

Legend:
Experiment in all cases: qHTS profiling for inhibitors of Plasmodium falciparum proliferation (AID 504749); note: nearly all actives have a fitted effect of over 60% in size
CP256 = conditions: P. falciparum in erythrocytes, SYBR Green DNA, 72 h; series mostly up to 28.7 µM
How it was run: (§1)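 SYBR Green fluorescence (ex 485 nm, em 535 nm) reports parasite DNA after 72 h compound exposure of infected red cells at 0.3% parasitemia, 2.5% hematocrit; signal normalized to 0.29 uM artemisinin and vehicle wells.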

CP260 = conditions: P. falciparum in erythrocytes, SYBR Green DNA, 72 h; series mostly up to 28.7 µM
How it was run: as §1

CP262 = conditions: P. falciparum in erythrocytes, SYBR Green DNA, 72 h; series mostly up to 28.7 µM
How it was run: as §1

CP265 = conditions: P. falciparum in erythrocytes, SYBR Green DNA, 72 h; series mostly up to 12.8 µM
How it was run: as §1

CP266 = conditions: P. falciparum in erythrocytes, SYBR Green DNA, 72 h; series mostly up to 12.8 µM
How it was run: as §1

CP268 = conditions: P. falciparum in erythrocytes, SYBR Green DNA, 72 h; series mostly up to 28.7 µM
How it was run: as §1

CP269 = conditions: P. falciparum in erythrocytes, SYBR Green DNA, 72 h; series mostly up to 28.7 µM
How it was run: as §1

CP286 = conditions: P. falciparum in erythrocytes, SYBR Green DNA, 72 h; series mostly up to 28.7 µM
How it was run: as §1

CP291 = conditions: P. falciparum in erythrocytes, SYBR Green DNA, 72 h; series mostly up to 28.7 µM
How it was run: as §1

CP297 = conditions: P. falciparum in erythrocytes, SYBR Green DNA, 72 h; series mostly up to 28.7 µM
How it was run: as §1

CP305 = conditions: P. falciparum in erythrocytes, SYBR Green DNA, 72 h; series mostly up to 28.7 µM
How it was run: as §1

CP315 = conditions: P. falciparum in erythrocytes, SYBR Green DNA, 72 h; series mostly up to 28.7 µM
How it was run: as §1

CP325 = conditions: P. falciparum in erythrocytes, SYBR Green DNA, 72 h; series mostly up to 28.7 µM
How it was run: as §1

CP329 = conditions: P. falciparum in erythrocytes, SYBR Green DNA, 72 h; series mostly up to 28.7 µM
How it was run: as §1

CP335 = conditions: P. falciparum in erythrocytes, SYBR Green DNA, 72 h; series mostly up to 12.8 µM
How it was run: as §1

DFO2036 = conditions: P. falciparum in erythrocytes, SYBR Green DNA, 72 h; series mostly up to 28.7 µM
How it was run: as §1

DIV14 = conditions: P. falciparum in erythrocytes, SYBR Green DNA, 72 h; series mostly up to 28.7 µM
How it was run: as §1

Dd2 = conditions: P. falciparum in erythrocytes, SYBR Green DNA, 72 h; series mostly up to 28.7 µM
How it was run: as §1

ECU = conditions: P. falciparum in erythrocytes, SYBR Green DNA, 72 h; series mostly up to 28.7 µM
How it was run: as §1

FAB9 = conditions: P. falciparum in erythrocytes, SYBR Green DNA, 72 h; series mostly up to 28.7 µM
How it was run: as §1

GB4 = conditions: P. falciparum in erythrocytes, SYBR Green DNA, 72 h; series mostly up to 28.7 µM
How it was run: as §1

ICS = conditions: P. falciparum in erythrocytes, SYBR Green DNA, 72 h; series mostly up to 28.7 µM
How it was run: as §1

JCK = conditions: P. falciparum in erythrocytes, SYBR Green DNA, 72 h; series mostly up to 28.7 µM
How it was run: as §1

P94_40 = conditions: P. falciparum in erythrocytes, SYBR Green DNA, 72 h; series mostly up to 28.7 µM
How it was run: as §1

PC49 = conditions: P. falciparum in erythrocytes, SYBR Green DNA, 72 h; series mostly up to 28.7 µM
How it was run: as §1

TAB109 = conditions: P. falciparum in erythrocytes, SYBR Green DNA, 72 h; series mostly up to 12.8 µM
How it was run: as §1

TAB113 = conditions: P. falciparum in erythrocytes, SYBR Green DNA, 72 h; series mostly up to 28.7 µM
How it was run: as §1

Measured: Potency
Potency is the fitted concentration of half-maximal effect.

C[C@]12CC[C@H](O)C[C@H]1CCC1C2CC[C@]2(C)[C@@H](c3ccc(=O)oc3)C[C@H]3O[C@]132 (some centres not stated)
active: DIV14 13.5 µM | ICS 7.08 µM
inactive: CP256 | CP260 | CP262 | CP265 | CP266 | CP268 | CP269 | CP286 | CP291 | CP297 | CP305 | CP315 | CP325 | CP329 | CP335 | DFO2036 | Dd2 | ECU | FAB9 | GB4 | JCK | P94_40 | PC49 | TAB109 | TAB113
